A selection: hits, their analogues and other compounds. The true share with any hit is near 3.2%.
aDG glyco up = increases alpha dystroglycan glycosylation | 0.22% of 360,000 active | Pro5-aDG cells, alpha-DG glycosylation AlphaScreen (IIH6); 0% Pro5, 100% B10-LARGE cell signal | activation, % at 10 µM;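 active = activation of at least 8% versus controls, or a plate z-score of at least 8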;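 note: Pro5 are CHO cells carrying HIG-tagged alpha-DG that lacks glycosylation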
FAS TE block = FAS thioesterase (human) inhibition; recombinant FAS-TE, OMFH fluorogenic substrate, fluorescence endpoint; 0.67% of 360,000 active; P49327; inhibition, % at 15 µM; AID 602261;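 active = compounds whose normalised, plate-corrected inhibition of enzyme fluorescence in the single-dose primary screen is 50% or more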;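 note: 0% = DMSO with enzyme and 100% = substrate without enzyme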
CRFBP-R2 agonist = agonists of human CRF-binding protein/CRF-R2 receptor complex. 0.46% of 350,000 active. HEK293 CRF-R2/CRF-BP, calcium dye fluorescence (FLIPR); percent of saturating CRF peptide response. activation, % at 13.2 µM;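 active = activation of at least 50%, plus an integration ratio under a set limit after plate pattern correction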;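 note: plate controls were neutral control wells without compound for no effect and CRF at EC100 for full effect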
H9c2 protect = myocardial damage modulation in H9c2 cells | 0.63% of 360,000 active | AID 588492 | H9c2 cardiomyocytes, H2O2 injury protection, ATPLite, 2 h | protection from H2O2 cell death, % at 20 µM;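 active = compounds giving at least 50% protection of heart cells from peroxide-induced death in the single-dose screen, raw or plate-pattern-corrected value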;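 note: 0% = DMSO wells with peroxide and 100% = DMSO wells without peroxide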
CRFR2-BP antag = antagonists of CRF-binding protein/CRF-R2 receptor complex. 0.59% of 350,000 active. HEK293 CRF-R2/CRF-BP, CRF-induced calcium fluorescence. AID 588475. inhibition, % at 11.8 µM;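 active = inhibition of the ligand-induced calcium signal above about 50% at the single tested concentration, limit read from the data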
PfGluPho inh = PfG6PD (Plasmodium falciparum) enzyme inhibition | PfGluPho enzyme, NADPH resazurin-diaphorase fluorescence | inhibition, % at 20 µM | 0.78% of 350,000 active | AID 504690;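 active = inhibition reaching at least a set limit at 20 µM in the primary screen, cut at about 59% in these data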;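 note: 0% = DMSO wells with substrate and 100% = DMSO wells lacking glucose-6-phosphate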
FAS-TE inh conf = confirmation of human fatty acid synthase thioesterase inhibitors; 45% of 2,300 active; recombinant FAS-TE, OMFH fluorogenic substrate, fluorescence; inhibition, % at 15 µM; shares compounds with FAS TE block; AID 624325;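 active = compounds inhibiting the enzyme by at least 50% at 15 µM in any one of the replicates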;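 note: 0% = enzyme with DMSO only and 100% = wells lacking enzyme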
Active calls of the source: *; / = no result shown.

SMILES	aDG glyco up	FAS TE block	CRFBP-R2 agonist	H9c2 protect	CRFR2-BP antag	PfGluPho inh	FAS-TE inh conf
Cc1ccc([N+](=O)[O-])cc1NC(=O)CN(C(=O)c1ccccc1Cl)C1CCCCC1	-0.1	74.1*	0.3	1.6	-13.2	21.2	15.4
CC1(C2(O)CCCCC2)NCCc2ccccc21 (stereo unspecified)	0.0	-5.0	1.4	-1.7	-7.6	-8.7	/
O=C(NC(C(=O)N/N=C/c1cc([N+](=O)[O-])ccc1O)c1n[nH]c(=O)c2ccccc12)c1ccccc1 (stereo unspecified)	-0.1	66.9*	9.5	43.3	3.7	-45.9	78.4*
CCN(CC(=O)NCc1ccc(Cl)cc1)C(=O)/C=C/c1ccc(Cl)c([N+](=O)[O-])c1	0.1	65.0*	-4.5	-4.5	12.4	15.6	47.0
COc1ccc2c(c1)[C@H]1[C@H](CO2)[C@H](c2ccccc2)[C@]2(C)C(=O)Nc3ccc(Cl)cc3C(=O)N12	0.3	86.0*	1.2	-5.7	2.0	1.9	39.0
CC1(C)CC(=O)C2=C(C1)NC(SCC(=O)Nc1ccccc1)=C(C#N)C21CCCCC1	-0.1	29.2	2.1	-21.2	-8.0	17.0	/
Cc1ccc(C(=O)NCC(=O)OCc2nnc(-c3ccc([N+](=O)[O-])cc3)o2)s1	0.1	53.2*	-0.4	-2.4	14.6	12.5	64.7*
Cc1[nH]c2ccccc2c1C(=O)CSc1nccc(=O)[nH]1	0.1	-3.6	2.7	-7.1	4.3	-13.2	/
CCc1ccc(-n2c(SCC(=O)N3Cc4ccccc4CC3C(=O)O)nnc2-c2ccncc2)cc1 (stereo unspecified)	-0.1	-7.5	0.1	0.8	3.9	36.6	/
O=C(NCCC(=O)N(CCc1ccccc1)Cc1ccccc1)c1ccc([N+](=O)[O-])cc1	1.1	61.2*	0.3	-0.9	11.4	6.8	42.1*
O=C(Cn1c(=O)oc2ccccc21)N1CCCC1	0.0	-7.5	2.7	-1.0	-6.5	0.6	/
Cc1ccc2c(c1)[C@H]1[C@H](CO2)[C@H](c2ccccc2)[C@]2(C)C(=O)Nc3cc(F)ccc3C(=O)N12	0.1	54.0*	2.2	-7.0	5.0	-1.6	20.6
COCCNC(=S)N1CCN(Cc2ccc3c(c2)OCO3)CC1	0.0	-5.3	-0.5	3.0	4.2	-14.3	/
CCCCNC(=S)N(C)/N=C/c1ccc2c(c1)OCO2	-0.2	53.3*	-1.2	-6.4	27.4	16.2	43.3
COc1cc(S(=O)(=O)Nc2ccc(C)cc2)ccc1N=Cc1c(C)[nH]n(-c2ccccc2)c1=O	0.5	55.2*	-1.2	7.7	23.9	5.1	39.8
CCCCNC(=O)c1cc2cc(CC)ccc2[nH]1	0.0	2.1	-1.6	-1.9	21.7	-5.2	/
Cc1cccc(OCCOC(=O)CN2C(=O)NC3(CCCC3)C2=O)c1	-0.6	-7.5	0.1	-5.1	6.3	-13.2	/
CC(C)(C)OC(=O)NCCc1nnc(S(=O)(=O)Cc2ccc(Cl)cc2Cl)o1	-0.4	63.6*	10.8	-24.2	18.0	-2.6	66.6*
CN(C)CCNC(=O)c1cccc(-c2cnc3c(NC=O)cc(-c4ccc(F)cc4)cn23)c1	1.3	-1.7	/	-10.7	/	/	/
Cc1ccc(NC(=S)NCc2ccccc2)cc1[N+](=O)[O-]	0.3	64.2*	2.0	-19.0	9.2	11.1	38.2
CCC(C)n1c(=S)[nH]c2c(sc3ccc([N+](=O)[O-])cc32)c1=O (stereo unspecified)	0.5	54.4*	31.6	-20.0	40.4	-2.3	50.7*
Cc1ccc2nc(-c3ccccc3)cc(C(=O)N3CCN(S(=O)(=O)c4c(C)noc4C)CC3)c2c1	-0.5	70.2*	2.6	3.5	-12.8	5.4	19.2
CC(=O)NC12CC3CC(C1)CC(C(=O)Nc1cccc(S(=O)(=O)N4CCCCCC4)c1)(C3)C2	0.1	-1.9	0.4	2.9	-5.3	12.8	/
O=C(CSc1nnc(NC(=O)c2ccccc2F)s1)NCc1ccco1	-0.1	-8.0	-0.5	-11.2	7.9	0.8	/

Bioassay records as filed in PubChem.
